From ChEMBL document CHEMBL4513216, “Probing the Open Global Health Chemical Diversity Library for Multistage-Active Starting Points for Next-Generation Antimalarials” (ACS Infect Dis, 2020)
Hit rate of the full screen: of about 69,000 compounds, about 8,600 (12%) showed an effect of 50% or more. Many of the other results were omitted from the sample, so strong results are more common in it than they were.

Tested on: Plasmodium berghei
Experiment: Screen against P. berghei liver stage (PbLuc), transformed with Luciferase, at 10uM
Format: functional, HepG2
Details: tested at 10 uM

SMILES | INHIBITION [%]
Cc1cc(C)n(CCCN(C)Cc2cn[nH]c2-c2ccc(F)cc2)n1 | 14
O=C(Nc1ccnn1Cc1ccccc1Cl)C1CCS(=O)(=O)C1 (configuration not stated) | -4.12
Cc1ncnc(NCCCN2CCCCC2CO)c1C (configuration not stated) | -17.8
Cc1ccc(-c2ncc(C(=O)NCCS(N)(=O)=O)s2)c(C)c1 | -37.3
CN1[C@@H](c2ccccc2)[C@@H](C(=O)NCc2ccccn2)C[C@@]1(C)C(=O)O | 60.1
CC(C)Nc1cccc(CC2CCN(C)C2)n1 (configuration not stated) | -52.6
Cc1ccccc1C(Nc1ncnc2c1CCNC2)c1ccccc1 (configuration not stated) | 36.8
CN(C)[C@@H]1CN(C(=O)c2cc3ccc(F)cc3[nH]2)C[C@H]1O | 18.15
O=C(NC1CCN(C2CC2)C1)c1cn(-c2ccc(F)cc2)nn1 (configuration not stated) | 14.3
CC(C)C[C@H](N)C(=O)N1CC2(CCNCC2)c2cc(Cl)ccc21 | -28.2
Cc1cnn(CC2CCCCN2CCCS(C)(=O)=O)c1 (configuration not stated) | 5.03
CN(C)C[C@@H]1CCC[C@@H]2CN(c3nccc(C(F)(F)F)n3)C[C@@H]21 | -3.58
CN1CCC(N(C)CCC(=O)N2CCC(OCc3ccccc3)CC2)C1 (configuration not stated) | 23.8
CN(C)CCNC(=O)c1cc(-c2cnc(N3CCCC3)nc2)cn1C | 63.7
Cn1nc(C(=O)N2CCC(Oc3ccc(C#N)cn3)CC2)ccc1=O | 25.8
CC(C)OCC(=O)N1CCC(c2ncncc2-c2ccnc(N)c2)C1 (configuration not stated) | 8.12
O=C(O)c1cc2c(nc1-c1cncnc1)CCN(C1CCOC1)CC2 (configuration not stated) | 37.8
CN(C)c1cccc(C(=O)Nc2cn(C)c(=O)n(C)c2=O)c1 | 31.2
CN1CCN(c2nccc(-c3cncnc3C3CCCCC3)n2)CC1 | 23.4
O=c1[nH]nc2c(S(=O)(=O)N3CCCCCC3)cccn12 | -15.2
COCCNC(=O)CN(C)C(C)c1nc(C)no1 (configuration not stated) | 58.5
CC1CCCCN1C(=O)CN1CCN(c2ccc3nncn3n2)CC1 (configuration not stated) | 24
O=C1N(c2ccsc2)CCC12CCCN(Cc1ccccn1)C2 (configuration not stated) | -6.23

SMILES | INHIBITION [%]
CC1c2ncc(Cn3cccn3)n2CCN1Cc1ccc(F)cc1 (configuration not stated) | 54.8
Cc1nc(CN(C)C2CCN(CC3CCCC3)C2)no1 (configuration not stated) | -22.9
Fc1ccc(OCCCNC2=NCCN2)cc1 | 54.4
CC(C)CN1CC2(CCN(C(=O)c3cnccn3)CC2)CC1=O | -33
C=C(C)CN1CCCC(CNS(C)(=O)=O)C1 (configuration not stated) | 12
COCc1cc(CN(C)C(=O)CCC(=O)Nc2cc(C)ccc2F)n[nH]1 | 34.4
CCC(Nc1ccc(CCN2CCCCC2)cc1)C(N)=O (configuration not stated) | 57.2
Cn1c(C2CC2)nc2c1CCN(CCOc1cccc(F)c1)C2 | 11.9
CN(Cc1cccs1)C(=O)CN1CCCC(Cn2cncn2)C1 (configuration not stated) | -4.16
Cc1cc(C[S+]([O-])CC(=O)NCc2cccc(Cl)c2)no1 (configuration not stated) | 49.8
O=c1occ(CN2CCCCCC2)c(O)c1CN1CCOCC1 | -28.7
COCc1n[nH]c2c1CN(Cc1ccccn1)C2 | 47.5
CC(C)c1ccc(OCCC(=O)N2CCCN(C(N)=O)CC2)cc1 | -4
Cc1cc(C(=O)N2CCC[C@]3(C[C@@H](OCC4CC4)CO3)C2)no1 | 21.8
COc1cc(N2CCOC(c3ccc(F)cc3)C2)ncn1 (configuration not stated) | 55.2
CCN1CCO[C@@H]2CN(C(=O)c3ccc4[nH]ccc4c3)CC[C@@H]2C1 | 52.1
Cc1nnc(N2CCCC2)c(C(N)=O)c1C | 6.24
Cc1cccc(NC2CCN(C(=O)Nc3cc(C)on3)CC2)n1 | 37.2
CCn1ccnc1CN1CCN(CCOc2ccccc2OC)CC1 | 27.1
O=C(Nc1ccccc1)C1CN(CC2CC2)CC12CCOCC2 (configuration not stated) | 4.2
CNC(=O)c1ccc(C2CN(C(=O)c3cnn(C)c3)CCO2)nc1 (configuration not stated) | 29.2
Cc1noc(C)c1CN1Cc2nccn2CC(CN2CCOCC2)C1 (configuration not stated) | 18.3
CC(C)CNC(=O)c1ccc2c(=O)n(-c3ccccc3)cnc2c1 | 60.9

SMILES | INHIBITION [%]
CCOc1cc(C)nc(N2CCN(C(=O)Cn3cc(C)cn3)CC2)n1 | -83.4
CCN(CC)C(=O)c1ccc(Cl)c(NC(=O)c2cc[nH]n2)c1 | 9.41
FC(F)(F)c1ccnc(N2CCCC(N3CCOCC3)C2)c1 (configuration not stated) | 40.5
CN(C(=O)c1ccccc1N(C)S(C)(=O)=O)c1ccc(C(C)(C)C)cc1 | 31.2
COc1cc(C(=O)N(Cc2ccco2)C2CC2)cc2c1OCCO2 | -2.37
CC(=O)N1N=C(c2ccco2)OC1C(=O)NCCc1ccc(O)cc1 (configuration not stated) | 48
Cc1cc(C)c(CNC(=O)C(C)Oc2cccc(C#N)c2)c(=O)[nH]1 (configuration not stated) | 36.4
Cc1c(C(=O)N2CCSCC2)sc2nc(C(F)(F)F)ccc12 | 14.9
Fc1cccc(Cl)c1CNCCOc1ccccn1 | 27
Cn1cc(Cl)cc1C(=O)N1CCN(Cc2cccs2)CC1 | -13.575
c1ccc(-c2nnc(CN3CCCC(Cn4cncn4)C3)o2)cc1 (configuration not stated) | 9.31
NC(=O)[C@H]1CCCN(c2nccc(-c3ccncc3)n2)C1 | 10
c1cc(-c2n[nH]cc2-c2ccnc(N3CCCCCC3)n2)ccn1 | 50.1
CC(C)(C)S(=O)(=O)CCNC(=O)c1ccc2cc[nH]c2c1 | -19.7
O=C(c1cccc(Cn2ccnc2)c1)N1CCCC(n2cccn2)C1 (configuration not stated) | 56.55
O=S(=O)(c1ccccc1)N1CCN(CCn2ccnc2)CC1 | -26.6
Cc1cc(NC(=O)NCC(CC(C)C)N2CCOCC2)n(C)n1 (configuration not stated) | -0.113
FC(F)(F)CCc1ccnc(N2CCN(CCc3ccncc3)CC2)n1 | 66.1
CCC(CO)N(Cc1cccs1)C(=O)Cc1ccncc1 (configuration not stated) | 41.4
CC(C)C(=O)NCC(=O)N1CCC2(CC1)c1ccccc1[C@@H](N)[C@@H]2O | -26.1
CC(O)Cc1cn(CC2CCN(C3CCSCC3)CC2)nn1 (configuration not stated) | 57.8
Cc1nc2n(n1)CC(Nc1ccnc(-c3ccccc3)n1)CC2 (configuration not stated) | -5.1
CCc1nc(C)c(C(=O)NCCNc2ncnc3sccc23)s1 | 93.3

SMILES | INHIBITION [%]
COCc1cncc2c1CCN(C(=O)c1cscn1)C2 | 21.3
CC(=O)N1CCN(Cc2c(C)sc3ccccc23)CC(O)C1 (configuration not stated) | 35.4
c1cnc(C2CCCN2c2cnccn2)cn1 (configuration not stated) | 42.4
CC(=O)N1CC[C@@H]2O[C@@H](COCc3csc(C)n3)CC[C@@H]21 | 6.6
COc1ccc(C(NC(=O)NCc2nnc3n2CCC3)C2CC2)cc1 (configuration not stated) | 50.4
CC(O)CC(C)(C)CNS(=O)(=O)c1cccc(Cl)c1C#N (configuration not stated) | 53.5
Cn1ccnc1C(=O)NCc1cnc2n1CCN(CC1CC1)CC2 | -24.1
Cc1cccc(-c2noc([C@@H]3C[C@@H](O)CN3CC3CCCCC3)n2)c1 | -27.5
O=C(O)C1CCCN(C(=O)CCn2ccc3c(Cl)cccc32)C1 (configuration not stated) | 63.1
Cn1cnnc1C1CCCN(C(=O)NCc2ccccn2)C1 (configuration not stated) | 1.75
CCN1CCCC1CNC(=O)c1cc(COc2ccccc2F)[nH]n1 (configuration not stated) | -11.2
CC(C)n1ccnc1C1CCCN(c2ccnc3ccccc23)C1 (configuration not stated) | 71.3
CC(C)N1CCC(C(=O)N2CCC(c3ccc(F)cc3)C2)CC1 (configuration not stated) | 73
O=C(NC1CCCC1)c1cc(Cn2cnc3ccccc32)on1 | 5.8
CS(=O)(=O)CC1(CNc2cc(C#N)c3cc(Cl)ccc3n2)CC1 | 6.23
COC1COC2(CCN(c3ccc(C#N)cc3)CC2)C1 (configuration not stated) | -36.5
CC(CN1CCOCC1)NC(=O)NCc1ccoc1 (configuration not stated) | -7.36
O=C(NC1CCCN(Cc2c(F)cccc2F)C1)c1cnccn1 (configuration not stated) | 23.7
CCOc1ccccc1C(N)CC(C)C (configuration not stated) | 30.9
Cc1nc(N(C)C)nc(C)c1NC(=O)c1ccccc1C(F)(F)F | 46.3
Cc1nn(C)c2nc(-c3ccccn3)nc(NC[C@@H]3CCCO3)c12 | 10.4
Cc1nnc2ccc(N3CCC4(CCOC4)C3)nn12 (configuration not stated) | 9
COCC1(NC(=O)C(c2ccc(F)cc2)N(C)C)CCCC1 (configuration not stated) | 21.1

SMILES | INHIBITION [%]
CCc1c(C)sc2nc3n(CCN4CCOCC4)nc(SC)n3c(=O)c12 | 17.7
NC(=O)CN1CCC(c2csc(Nc3cnccn3)n2)CC1 | 33.8
CC(C)Sc1ncccc1C(=O)NCc1ccc(O)cc1 | 60.7
Cc1ccc(CN2CCN(Cc3cc(C)n[nH]3)CC2CCO)cc1 (configuration not stated) | -0.529
CC(Cn1cccn1)NC(=O)N1CCCN(Cc2cccs2)CC1 (configuration not stated) | 14.4
CC(=O)N1CCc2nc(C3CCN(C(=O)c4ccccc4)C3)ncc2C1 (configuration not stated) | -29.8
COC(=O)Cn1c(=O)[nH]c2cn(-c3ccc(F)cc3)c(=O)n21 | 31
CN1[C@@H]2CC[C@H]1CN(C(=O)c1nnc3n1CCCC3)CC2 | -151
Cc1cnc2c(c1NCc1cccs1)c(=O)n(C)c(=O)n2C | 54.1
CO[C@@H]1CCN(Cc2ccccn2)[C@@H]2CN(Cc3ccco3)C[C@@H]21 | 20.9
Cc1ncc(-c2ccnc(NC3CC3)n2)c(-c2cccnc2)n1 | 2.6
Cc1cccc(C)c1NC(=O)CC(CN1CCN(C)CC1)C(=O)O (configuration not stated) | 5.21
CCOC(=O)N1CCC(Oc2ccc(C(F)(F)F)cn2)CC1 | -16.4
CCc1n[nH]c(C2CN(C(=O)c3ccc(Cl)cn3)CCO2)n1 (configuration not stated) | 25.4
COC(=O)C(NC(=O)CC(C)C)c1cc(F)ccc1F (configuration not stated) | 15.6
COCCCNC(=O)Nc1ccc(F)c(C(N)=O)c1 | -23.9
O=C(CO[C@@H]1CC[C@H]2[C@H]1OCCN2CC1CCOCC1)N1CCCC1 | 11.9
Cn1cc(N2CC3(COCCN(Cc4nccs4)C3)OCC2=O)cn1 (configuration not stated) | 56.7
CC(C)(C)c1n[nH]c(C2CN(C(=O)c3cc(Cl)c[nH]3)CCO2)n1 (configuration not stated) | 19.7
Cc1cccc2c1nc1n2[C@@H](CNC2CCCCC2)COC1 | 51
